According to PubChem BioAssay (NCATS):
Inconclusive results are not listed. A call without a number means that no potency is given here. Active and inactive are the calls of the source. Calls come from the whole dose curve; as a rule, active = well fitted curve in the direction sought with a large enough effect; inconclusive = small, poorly fitted or top-dose-only effect, or another doubt; inactive = no such curve, though single readings can be large; an effect the other way counts as inactive or inconclusive.

Tests used:
[1] = qHTS of pediatric cancer cell lines to identify multiple opportunities for drug repurposing: Primary screen for Saos-2 cells (AID 1347097); note: nearly all actives have a fitted effect of over 40% in size; note: potency is the fitted concentration of half-maximal effect
Summary of the method: (§1)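 Following a 5-hour attachment period, cells at 500-1,000/well received compounds and were cultured for 48 hours. CellTiter-Glo was added and luminescence read to estimate viable, metabolically active cells.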

[2] = qHTS of pediatric cancer cell lines to identify multiple opportunities for drug repurposing: Primary screen for SK-N-SH cells (AID 1347098); note: nearly all actives have a fitted effect of over 65% in size; note: potency is the fitted concentration of half-maximal effect
Summary of the method: (§2)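 Cells (500-1,000/well) rested 5 h, then received compounds for 48 h; metabolically active cells were measured by CellTiter-Glo luminescence. Final concentrations spanned up to 46 µM (MIPE, 11-point) or 0.59 nM-46 µM (NPC, 8-point) in primary screens, 11-point in follow-ups.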

[3] = qHTS of pediatric cancer cell lines to identify multiple opportunities for drug repurposing: Primary screen for LAN-5 cells (AID 1347100); note: potency is the fitted concentration of half-maximal effect
Summary of the method: (§3)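 Viability after 48 h compound treatment at 37C, 500-1,000 cells/well, read as ATP luminescence with CellTiter-Glo. Primary screens used 11-point (MIPE, 0.78 nM-46 µM) or 8-point (NPC, 0.59 nM-46 µM) final concentrations; follow-up screens used 11-point dilutions.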

[4] = qHTS of pediatric cancer cell lines to identify multiple opportunities for drug repurposing: Primary screen for BT-12 cells (AID 1347101); note: nearly all actives have a fitted effect of over 25% in size; note: potency is the fitted concentration of half-maximal effect
Summary of the method: as §2

[5] = qHTS of pediatric cancer cell lines to identify multiple opportunities for drug repurposing: Primary screen for Rh18 cells (AID 1347102); note: nearly all actives have a fitted effect of over 65% in size; note: potency is the fitted concentration of half-maximal effect
Summary of the method: as §3

[6] = qHTS of pediatric cancer cell lines to identify multiple opportunities for drug repurposing: Primary screen for OHS-50 cells (AID 1347103); note: nearly all actives have a fitted effect of over 40% in size; note: potency is the fitted concentration of half-maximal effect
Summary of the method: as §2

[7] = qHTS of pediatric cancer cell lines to identify multiple opportunities for drug repurposing: Primary screen for RD cells (AID 1347104); note: nearly all actives have a fitted effect of over 55% in size; note: potency is the fitted concentration of half-maximal effect
Summary of the method: as §1

[8] = qHTS of pediatric cancer cell lines to identify multiple opportunities for drug repurposing: Primary screen for MG 63 (6-TG R) cells (AID 1347105); note: nearly all actives have a fitted effect of over 50% in size
Summary of the method: as §1

[9] = qHTS of pediatric cancer cell lines to identify multiple opportunities for drug repurposing: Primary screen for control Hh wild type fibroblast cells (AID 1347106);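 note: series mostly up to about 46 µM; a drop in luminescence marks cytotoxicity and a rise apparent proliferation; nearly all actives have a fitted effect of over 55% in size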
Summary of the method: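 Cells (500-1,000/well) in growth media were settled 5 h at 37 degrees C, then given compounds for 48 h. Viability was read as CellTiter-Glo luminescence. Primary runs used MIPE at 11 points (0.78 nM-46 µM) and NPC at 8 points (0.59 nM-46 µM); follow-ups used 11 points.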

[10] = qHTS of pediatric cancer cell lines to identify multiple opportunities for drug repurposing: Primary screen for Rh30 cells (AID 1347107); note: series mostly up to about 46 µM; nearly all actives have a fitted effect of over 75% in size
Summary of the method: as §3

[11] = qHTS of pediatric cancer cell lines to identify multiple opportunities for drug repurposing: Primary screen for Rh41 cells (AID 1347108); note: nearly all actives have a fitted effect of over 70% in size; note: potency is the fitted concentration of half-maximal effect
Summary of the method: as §1

[12] = qHTS of pediatric cancer cell lines to identify multiple opportunities for drug repurposing: Primary screen for NB1643 cells (AID 1347099); note: nearly all actives have a fitted effect of over 50% in size
Summary of the method: as §1

[13] = qHTS of pediatric cancer cell lines to identify multiple opportunities for drug repurposing: Confirmatory screen for NB1643 cells (AID 1347109); note: nearly all actives have a fitted effect of over 45% in size; note: potency is the fitted concentration of half-maximal effect
Summary of the method: as §3

[14] = qHTS of pediatric cancer cell lines to identify multiple opportunities for drug repurposing: Confirmatory screen for A673 cells (AID 1347110); note: nearly all actives have a fitted effect of over 65% in size; note: potency is the fitted concentration of half-maximal effect
Summary of the method: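 Viability was read as ATP luminescence (CellTiter-Glo) after 48 h of compound exposure at 37 C in A673 cells seeded at 500-1,000/well. Titrations reached 46 uM final, with 11 points in the confirmatory screen. Concentration-response curves were fitted directly.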

[15] = qHTS of pediatric cancer cell lines to identify multiple opportunities for drug repurposing: Confirmatory screen for SK-N-MC cells (AID 1347111);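 note: potency is the fitted concentration of half-maximal effect; cells exposed to compound for 48 h before the readout; nearly all actives have a fitted effect of over 70% in size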
Summary of the method: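 SK-N-MC cells at 500-1,000 cells/well in growth media were pre-incubated 5 h, then exposed to compounds at 11-point dilutions for 48 h at 37 degrees C, 5% CO2. Viability was read as CellTiter-Glo luminescence.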

[16] = qHTS of pediatric cancer cell lines to identify multiple opportunities for drug repurposing: Confirmatory screen for BT-12 cells (AID 1347112); note: nearly all actives have a fitted effect of over 55% in size; note: potency is the fitted concentration of half-maximal effect
Summary of the method: as §3

[17] = qHTS of pediatric cancer cell lines to identify multiple opportunities for drug repurposing: Confirmatory screen for LAN-5 cells (AID 1347113); note: nearly all actives have a fitted effect of over 65% in size; note: potency is the fitted concentration of half-maximal effect
Summary of the method: as §3

[18] = qHTS of pediatric cancer cell lines to identify multiple opportunities for drug repurposing: Confirmatory screen for NB-EBc1 cells (AID 1347115); note: nearly all actives have a fitted effect of over 45% in size; note: potency is the fitted concentration of half-maximal effect
Summary of the method: as §3

[19] = qHTS of pediatric cancer cell lines to identify multiple opportunities for drug repurposing: Confirmatory screen for SJ-GBM2 cells (AID 1347116); note: nearly all actives have a fitted effect of over 60% in size; note: potency is the fitted concentration of half-maximal effect
Summary of the method: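 Viability measured as metabolically active cells via CellTiter-Glo luminescence following 48 hours of compound exposure, 11-point dilutions in confirmatory testing. 500-1,000 cells/well plated 5 hours before dosing; controls were DMSO and 2.3 µM bortezomib.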

[20] = qHTS of pediatric cancer cell lines to identify multiple opportunities for drug repurposing: Confirmatory screen for BT-37 cells (AID 1347117); note: nearly all actives have a fitted effect of over 55% in size; note: potency is the fitted concentration of half-maximal effect
Summary of the method: as §3

Compound	Potency [1]	Potency [2]	Potency [3]	Potency [4]	Potency [5]	Potency [6]	Potency [7]	Potency [8]	Potency [9]	Potency [10]	Potency [11]	Potency [12]	Potency [13]	Potency [14]	Potency [15]	Potency [16]	Potency [17]	Potency [18]	Potency [19]	Potency [20]
CC(C)C(=O)Nc1cccc(C2CN3CCSC3=N2)c1 (stereo unspecified)	inactive	inactive	inactive	inactive	inactive	inactive	inactive	inactive	inactive	inactive	inactive	–	–	–	–	–	–	–	–	–
CC(NC(CCc1ccccc1)C(=O)O)C(=O)N1C(=O)N(C)CC1C(=O)O (stereo unspecified)	inactive	inactive	inactive	inactive	inactive	inactive	inactive	inactive	inactive	inactive	inactive	–	–	–	–	–	–	–	–	–
CCOc1c(N2CCOCC2)cnn(C)c1=O	inactive	inactive	inactive	inactive	inactive	inactive	inactive	inactive	inactive	–	inactive	–	–	–	–	–	–	–	–	–
CC(C)(C)NCC(O)COc1ccccc1OCC1CCCO1 (stereo unspecified)	inactive	inactive	–	inactive	inactive	–	inactive	inactive	inactive	inactive	inactive	inactive	–	–	–	–	–	–	–	–
COc1cc2c(cc1OC)CN(C(=O)[C@H](C)N[C@@H](CCc1ccccc1)C(=O)O)[C@H](C(=O)O)C2	inactive	inactive	–	inactive	inactive	–	inactive	inactive	–	inactive	inactive	inactive	–	–	–	–	–	–	–	–
Cc1cc(=O)oc2cc(O[C@@H]3SC[C@@H](O)[C@H](O)[C@H]3O)ccc12	inactive	inactive	inactive	inactive	inactive	inactive	inactive	inactive	inactive	inactive	inactive	–	–	–	–	–	–	–	–	–
CC(=O)[C@H]1CC[C@H]2[C@@H]3C=CC4=CC(=O)CC[C@@]4(C)[C@@H]3CC[C@]12C	inactive	inactive	–	inactive	–	–	inactive	inactive	inactive	inactive	inactive	inactive	–	–	–	–	–	–	–	–
CCOC(=O)NNc1nncc2ccccc12	inactive	inactive	inactive	inactive	inactive	inactive	inactive	inactive	inactive	inactive	inactive	–	–	–	–	–	–	–	–	–
Cc1cc(O)c(C)c(C)c1O	inactive	inactive	16.8 µM (active)	inactive	inactive	inactive	inactive	–	inactive	–	inactive	–	–	–	–	–	–	–	–	–
CCN1C(=O)c2ccccc2C1Nc1ccc(OCCN2CCCCC2)cc1 (stereo unspecified)	inactive	inactive	–	inactive	–	inactive	inactive	inactive	inactive	inactive	inactive	inactive	–	–	–	–	–	–	–	–
CCCCC(O)/C=C(C)/C=C/C=C/C(=O)N1CCCC1=O (stereo unspecified)	inactive	inactive	inactive	inactive	inactive	inactive	inactive	inactive	inactive	inactive	inactive	–	–	–	–	–	–	–	–	–
Cc1ccc(-c2ccccc2C#N)cc1	inactive	inactive	inactive	inactive	inactive	inactive	inactive	inactive	inactive	inactive	inactive	–	–	–	–	–	–	–	–	–
O=c1[nH]c2ccccc2c(=O)n1CCCl	inactive	inactive	inactive	inactive	inactive	–	inactive	inactive	inactive	inactive	inactive	–	–	–	–	–	–	–	–	–
O=C1CCCc2c(O)cccc21	inactive	inactive	–	inactive	inactive	inactive	inactive	inactive	–	inactive	inactive	inactive	–	–	–	–	–	–	–	–
CO[C@@H]1[C@@H](OC)[C@H](C)[C@@](O)(CC(=O)O)O[C@H]1[C@H](C)[C@H]1O[C@@]2(CC[C@@](C)([C@H]3CC[C@@](C)([C@@H]4O[C@@H]([C@H]5O[C@](C)(O)[C@H](C)C[C@@H]5C)C[C@@H]4OC4C[C@H](OC)[C@@H](OC)[C@H](C)O4)O3)O2)C[C@H](O)[C@H]1C (stereo partly specified)	5.31 µM (active)	2.44 µM (active)	1.06 µM (active)	0.347 µM (active)	3.76 µM (active)	0.389 µM (active)	4.73 µM (active)	–	–	–	4.22 µM (active)	–	0.737 µM (active)	2.61 µM (active)	1.31 µM (active)	0.657 µM (active)	0.522 µM (active)	1.47 µM (active)	7.37 µM (active)	0.522 µM (active)
CC[N+](CC)(CC)CCOC(=O)C(C1CCCC1)C1CCCC1	inactive	inactive	–	–	–	–	inactive	–	inactive	inactive	inactive	inactive	–	–	–	–	–	–	–	–
CCOC(=O)c1ccc(NC(=O)CN2CCCCC2)cc1	inactive	inactive	–	inactive	inactive	inactive	inactive	inactive	inactive	–	inactive	inactive	–	–	–	–	–	–	–	–
CCCc1ccc(OCC(=O)N2CCN(C(=O)COc3ccc(CCC)cc3OC)CC2)c(OC)c1	inactive	inactive	–	inactive	inactive	inactive	inactive	inactive	–	inactive	inactive	inactive	–	–	–	–	–	–	–	–
CCOC(=O)O[C@]1(C(=O)OCCl)CC[C@H]2[C@@H]3CCC4=CC(=O)C=C[C@]4(C)[C@H]3[C@@H](O)C[C@@]21C	inactive	inactive	inactive	inactive	inactive	inactive	inactive	inactive	inactive	inactive	inactive	–	inactive	inactive	–	inactive	inactive	–	inactive	inactive

Compound	Potency [1]	Potency [2]	Potency [3]	Potency [4]	Potency [5]	Potency [6]	Potency [7]	Potency [8]	Potency [9]	Potency [10]	Potency [11]	Potency [12]	Potency [13]	Potency [14]	Potency [15]	Potency [16]	Potency [17]	Potency [18]	Potency [19]	Potency [20]
CCCCC(CC)CNC(=O)CC(C)OC(=O)CCC(=O)O (stereo unspecified)	inactive	inactive	inactive	inactive	inactive	inactive	inactive	inactive	inactive	inactive	inactive	–	inactive	2.61 µM (active)	–	inactive	–	inactive	inactive	inactive
C[C@H](CN1CCCC1)C(=O)c1ccc(C(F)(F)F)cc1	inactive	inactive	–	inactive	inactive	–	inactive	inactive	inactive	inactive	inactive	inactive	–	–	–	–	–	–	–	–
CN(C(=O)C(Cl)Cl)c1ccc(OC(=O)c2ccco2)cc1	inactive	inactive	inactive	inactive	inactive	inactive	inactive	inactive	inactive	inactive	inactive	–	–	–	–	–	–	–	–	–
CC1(C)O[C@@H]2C[C@H]3[C@@H]4CCC5=CC(=O)C=C[C@]5(C)[C@@]4(F)[C@@H](O)C[C@]3(C)[C@]2(C(=O)CO)O1	inactive	inactive	inactive	inactive	inactive	inactive	inactive	inactive	inactive	inactive	inactive	–	–	–	–	–	–	–	–	–
C[C@]12CCC(=O)C=C1CC[C@@H]1[C@@H]2[C@@H](O)C[C@@]2(C)[C@H]1CC[C@]2(O)C(=O)COC(=O)CCC(=O)O	inactive	inactive	inactive	inactive	inactive	–	inactive	inactive	inactive	inactive	inactive	–	inactive	inactive	18.5 µM (active)	inactive	inactive	–	inactive	inactive
Cc1oc(-c2ccccc2)nc1CCC(=O)c1ccc(CC2SC(=O)NC2=O)cc1 (stereo unspecified)	inactive	inactive	–	–	inactive	–	inactive	inactive	inactive	inactive	inactive	inactive	–	–	–	–	–	–	–	–
OC[C@]1(O)OC[C@@H](O)[C@H](O)[C@@H]1O	inactive	inactive	–	inactive	inactive	–	inactive	inactive	inactive	inactive	inactive	inactive	–	–	–	–	–	–	–	–
CN(C)[C@@H]1C(=O)C(C(N)=O)=C(O)[C@@]2(O)C(=O)C3=C(O)c4c(O)cccc4C[C@H]3C[C@@H]12	inactive	inactive	–	17.4 µM (active)	–	–	inactive	inactive	inactive	inactive	inactive	inactive	–	–	–	–	–	–	–	–
COc1cc(/C=C/C(N)=O)cc(OC)c1OC	inactive	inactive	inactive	inactive	inactive	–	inactive	inactive	inactive	inactive	inactive	–	–	inactive	–	–	inactive	inactive	–	–
CCCc1ncc(C(=O)O)s1	inactive	inactive	inactive	inactive	inactive	inactive	inactive	inactive	inactive	inactive	inactive	–	–	–	–	–	–	–	–	–
O=C(CS(=O)Cc1ccco1)NC/C=C\COc1cc(CN2CCCCC2)ccn1 (stereo unspecified)	inactive	inactive	inactive	inactive	inactive	inactive	inactive	inactive	–	inactive	inactive	–	–	–	–	–	–	–	–	–
Nc1ccc([N+](=O)[O-])c(C(F)(F)F)c1	inactive	–	inactive	inactive	inactive	inactive	inactive	inactive	inactive	inactive	inactive	inactive	–	–	–	–	–	–	–	–
Oc1cccc2[nH]ccc12	inactive	–	inactive	inactive	inactive	inactive	inactive	inactive	inactive	–	inactive	inactive	–	–	–	–	–	–	–	–
N=C(N)c1ccc(OCCCOc2ccc(C(=N)N)cc2)cc1	inactive	–	inactive	2.19 µM (active)	inactive	inactive	inactive	inactive	inactive	inactive	inactive	inactive	inactive	inactive	–	–	inactive	inactive	–	inactive
CC(=O)/C=C/C=C1/C2CCC(C2)C1(C)C (stereo unspecified)	inactive	inactive	–	inactive	inactive	inactive	inactive	inactive	inactive	inactive	inactive	–	–	–	–	–	–	–	–	–
CCCCCCn1c(=O)c2c(ncn2C)n(C)c1=O	inactive	inactive	inactive	inactive	inactive	–	inactive	–	inactive	inactive	inactive	–	–	–	–	–	–	–	–	–
CC(NCCC(c1ccccc1)c1ccccc1)c1ccccc1 (stereo unspecified)	26.6 µM (active)	27.3 µM (active)	–	27.6 µM (active)	–	17.4 µM (active)	–	–	–	–	–	–	–	–	–	–	–	–	–	–
COc1cc(C=O)ccc1O	inactive	–	inactive	inactive	inactive	inactive	inactive	inactive	inactive	inactive	inactive	inactive	–	–	–	–	–	–	–	–
NC(=O)C1(N2CCCCC2)CCN(CCCN2c3ccccc3CCc3ccc(Cl)cc32)CC1	21.1 µM (active)	13.7 µM (active)	–	19.5 µM (active)	–	24.6 µM (active)	–	–	–	–	–	–	–	–	–	–	–	–	–	–
